# The supplement of paper PMC6607015
# Structures can show the parent of a compound that is named as a salt.
# Assays:
# Conditions in all cases: compound concentration in added solution (µM; 5 µl added to 20 µl cells): 10; 18 h
# [1] = test system: A431; assay: LBPA endosome anti-LBPA integrated intensity (sum per cell), Z-score; higher = more LBPA staining
# Summary of the method: (§1)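 In duplicate 384-well imaging plates, 3,500 HeLa MZ or A431 cells in 20 µl per well were seeded onto 5 µl of 10 µM compound solution. The cells were incubated for 18 h, fixed in 4% PFA and stained with 6C4 anti-LBPA antibody, filipin, propidium iodide and CellTracker green before four 20× images were acquired per well. Values are AcuityXpress-normalised Z-scores of per-cell integrated LBPA or filipin intensity, obtained by MetaXpress segmentation over the whole cell or in LBPA endosomes.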
# [2] = test system: HeLa MZ; assay: as above
# Summary of the method: as §1
# [3] = test system: A431; assay: whole-cell filipin (free cholesterol) integrated intensity, Z-score; higher = more cholesterol staining
# Summary of the method: as §1
# [4] = test system: HeLa MZ; assay: as above
# Summary of the method: as §1
# [5] = test system: A431; assay: filipin (cholesterol) integrated intensity within LBPA endosomes, Z-score; higher = more cholesterol in LBPA endosomes
# Summary of the method: as §1
# [6] = test system: HeLa MZ; assay: as above
# Summary of the method: as §1
SMILES,LBPA endosome anti-LBPA integrated intensity (z-score) [1],LBPA endosome anti-LBPA integrated intensity (z-score) [2],whole-cell filipin (z-score) [3],whole-cell filipin (z-score) [4],filipin (z-score) [5],filipin (z-score) [6]
NC1CCN(c2nc3c(cc2F)c(=O)c(C(=O)O)cn3-c2ccc(F)cc2F)C1 (stereo not given) [Tosufloxacin hydrochloride],-0.551,-1.59,-0.466,-1.51,-0.679,-0.966
CC(C)(O/N=C(\C(=O)N[C@@H]1C(=O)N2C(C(=O)[O-])=C(C[n+]3ccccc3)CS[C@H]12)c1csc(N)n1)C(=O)O [Ceftazidime pentahydrate],-0.536,-0.783,-0.451,-0.099,-0.531,-0.437
NCc1ccccc1CC(=O)N[C@@H]1C(=O)N2C(C(=O)O)=C(CSc3nnnn3CC(=O)O)CS[C@H]12 [Ceforanide],-0.318,-0.0362,-0.326,-0.285,-0.513,-0.563
CCCCC(CC)CN1CN(CC(CC)CCCC)CC(C)(N)C1 (stereo not given) [Hexetidine],0.287,-1.15,1.01,-0.0808,0.351,-0.116
CN(C)CCCN1c2ccccc2CCc2ccc(Cl)cc21 [Clomipramine hydrochloride],3.59,1.91,1.1,-0.141,2.35,1.89
CCCc1nn(C)c2c(=O)[nH]c(-c3cc(S(=O)(=O)N4CCN(C)CC4)ccc3OCC)nc12 [Sildenafil],-0.41,-0.61,-0.134,-0.0955,-0.415,-0.257
Clc1ccc2nsnc2c1NC1=NCCN1 [Tizanidine HCl],-0.331,0.552,-0.333,-0.51,-0.548,-0.219
CC(=O)c1ccc(S(=O)(=O)NC(=O)NC2CCCCC2)cc1 [Acetohexamide],-0.506,-0.393,-0.763,-0.947,-0.604,-0.673
CC(=O)Oc1ccc(C(c2ccc(OC(C)=O)cc2)c2ccccn2)cc1 [Bisacodyl],-0.461,0.379,-0.546,0.375,-0.421,-0.162
OCc1cc(C(O)CNCCCCCCOCCCCc2ccccc2)ccc1O (stereo not given) [Salmeterol],2.65,2.85,3.59,2.48,1.61,2.18
